The list is not random: actives were taken first. Their share in the collection is about 21%.
AMA1 RON2 block – AMA1-RON2 (P. falciparum) interaction inhibition | 0.2% of 360,000 active | Potency, µM (doses to about 58.2 µM), inactives show top-dose activity change, negative = inhibition, hits mostly inhibitors | AlphaScreen AMA1-biotinylated RON2 peptide binding;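 further: potency means the concentration at half of the fitted maximal effect; 0% = vehicle wells and -100% = peptide control; nearly all actives have a fitted effect of over 45% in size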
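AMA1 (3D7) with his tag at 25 nM final met compounds first, then biotinylated RON2 peptide at 25 nM; detection used donor plus acceptor beads, 10 µg/mL apiece, read by AlphaScreen after 30 min at room temperature.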
HCV inhibitor – blocks hepatitis C virus | Huh7.5.1 HCVcc-Cre infection, luciferase reporter, 44 h | Potency, µM (titrated, usually from 41.8 µM), without a hit: top-dose activity change, negative = inhibition, most hits filed as inhibitors | 3.4% of 340,000 active; further: potency means the concentration at half of the fitted maximal effect; on the % scale 0 is the no-effect control and ±100 the full control effect
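HCVcc-Cre virus at an moi near 0.5 was added right after compound to cells cultured 4 h from seeding (1,000 cells/well). Luciferase activity was determined 44 h later, 15 min after substrate addition at RT.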
Pf growth 96h – P. falciparum growth inhibition at 96 hour, primary screen for plastid delayed-death inhibitors; 6.9% of 320,000 active; AID 504834; P. falciparum luciferase reporter growth, 96 h; Potency, µM (titrated, usually from 28.7 µM), inactives show top-dose activity change, negative = inhibition, most hits filed as inhibitors; further: potency means the concentration at half of the fitted maximal effect; on the % scale 0 is the no-effect control and ±100 the full control effect
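P. falciparum expressing integrated firefly luciferase, in erythrocytes at 2% hematocrit, 0.05% parasitemia, incubated with compounds 96 h at 37 C, 5% CO2. Growth inhibition read as loss of luminescence; two-generation exposure targets delayed-death apicoplast inhibitors.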
Shiga toxin inh – Shiga toxin inhibition; inhibition, % at 38.7 µM; 9.2% of 290,000 active; Vero cells, Shiga toxin protein synthesis inhibition reporter; AID 2315; in the data active means inhibition mostly above about 28%, no sharp cut-off; inactive means mostly below about 43%; further: 0% is about no effect
Pf growth 48h – P. falciparum growth inhibition at 48 hours (one generation); P. falciparum luciferase growth in erythrocytes, 48 h; Potency, µM (highest dose often 28.7 µM), inactives show at the highest dose activity change, negative = inhibition, usual class: inhibitors; 5.9% of 310,000 active; AID 504832; further: potency means the concentration at half of the fitted maximal effect; on the % scale 0 is the no-effect control and ±100 the full control effect
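A one-generation exposure of luciferase-tagged malaria parasites in RPMI 1640/Albumax erythrocyte culture, 37 C and 5% CO2. Inhibition is inferred from decreased luminescence after adding detection reagent.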
CHX counter – affects cycloheximide protein synthesis inhibition readout, counter-screen; cell reporter, cycloheximide protein synthesis inhibition counterscreen; max response, %; 12% of 300,000 active; AID 2314; in the data active means max response mostly above about 13%, no sharp cut-off; inactive means mostly below about 14%; further: read at 38.3 µM for the half of the compounds with a filed dose; 0% is about no effect
The depositor's hits bear a star. Unless noted, the call rests on the fitted dose curve; in most records, active means well fitted curve in the direction sought with a large enough effect; inconclusive means small, poorly fitted or top-dose-only effect, or another doubt; inactive means no such curve, though single readings can be large; an effect the other way counts as inactive or inconclusive.

How did COc1cc(NC(=S)Nc2ccc3c(c2)OCCO3)cc(OC)c1OC do in these assays?
AMA1 RON2 block: 12%; HCV inhibitor: -16%; Pf growth 96h: 25%; Shiga toxin inh: 69*; Pf growth 48h: 16%; CHX counter: 32*

What do the screens show for `C/C(=N\N=c1/sc2ccccc2n1C)c1ccc(N2CCOCC2)cc1`?
AMA1 RON2 block: -19%; HCV inhibitor: 6%; Pf growth 96h: 43%; Shiga toxin inh: 81; Pf growth 48h: 31%; CHX counter: 22*

How did C/C(=N\NC(=O)C1CC1c1ccccc1)c1cccs1 (stereo not drawn) do in these assays?
AMA1 RON2 block: 19%; HCV inhibitor: -22%; Pf growth 96h: -1%; Shiga toxin inh: -14; Pf growth 48h: -22%; CHX counter: -2

Results for COc1ccc(NC(=S)NNC(=O)c2cccs2)cc1 ?
AMA1 RON2 block: 36%; HCV inhibitor: 33%; Pf growth 96h: 5%; Shiga toxin inh: 46*; Pf growth 48h: 32%; CHX counter: 27*

How did CCC(=O)c1ccc(N2CCN(C(=O)c3ccc(F)cc3)CC2)c(F)c1 do in these assays?
AMA1 RON2 block: 1%; HCV inhibitor: inconclusive; Pf growth 96h: 16%; Shiga toxin inh: -9; Pf growth 48h: -5%; CHX counter: 0

What do the screens show for `COc1ccc(C(=O)COC(=O)c2ccc(OC)c(OC)c2)cc1OC`?
AMA1 RON2 block: 0%; HCV inhibitor: -20%; Pf growth 96h: 40%; Shiga toxin inh: -5; Pf growth 48h: 4%; CHX counter: -2

Results for COCCN(CC(=O)Nc1ccccc1C(F)(F)F)C(=O)c1ccc(-n2cccn2)cc1 ?
AMA1 RON2 block: 10%; HCV inhibitor: 11%; Pf growth 96h: -7%; Pf growth 48h: -24%

Results for COc1ccc2nc(SCCC(=O)O)cc(C)c2c1 ?
AMA1 RON2 block: 10%; HCV inhibitor: -11%; Pf growth 96h: -14%; Shiga toxin inh: 22; Pf growth 48h: 22%; CHX counter: -1

What do the screens show for `O=C1CN(S(=O)(=O)c2ccc([N+](=O)[O-])cc2)CC(=O)N1`?
AMA1 RON2 block: 21%; HCV inhibitor: -3%; Pf growth 96h: 12µM*; Shiga toxin inh: -8; Pf growth 48h: 41%; CHX counter: -4

Results for CN(Cc1ccccc1)C(=O)c1ccc(NC(=O)Cc2cccc(NC(=O)C3CCN(C(=O)C4CCCC4)CC3)c2)cc1 ?
AMA1 RON2 block: -4%; HCV inhibitor: -10%; Pf growth 96h: 5.9µM*; Pf growth 48h: inconclusive

Results for COc1ccc(/C=C(\C#N)C(=O)OCC(=O)Nc2ccc(C(C)(C)C)cc2)cc1 ?
AMA1 RON2 block: -2%; HCV inhibitor: 2%; Pf growth 96h: 25%; Shiga toxin inh: 21; Pf growth 48h: 23%; CHX counter: 11*

How did COc1ccc(-n2c(C)cc(-c3csc(N)n3)c2C)cc1 do in these assays?
AMA1 RON2 block: -22%; HCV inhibitor: inconclusive; Pf growth 96h: inconclusive; Shiga toxin inh: 13; Pf growth 48h: 13µM*; CHX counter: 0

Results for O=C(CSC1=NC2(CCCCCC2)N=C1c1ccccc1)Nc1ccc2c(c1)OCCO2 ?
AMA1 RON2 block: -11%; HCV inhibitor: inconclusive; Pf growth 96h: -1%; Shiga toxin inh: -6; Pf growth 48h: inconclusive; CHX counter: 3

What do the screens show for `CCOc1cc(C2NC(=O)NC(C)=C2C(=O)OCc2ccccc2)ccc1O` (stereo not drawn)?
AMA1 RON2 block: -1%; HCV inhibitor: -27%; Pf growth 96h: -10%; Shiga toxin inh: 11; Pf growth 48h: 2.3µM*; CHX counter: -4

How did CC(NCC(=O)Nc1ccccc1C(=O)NC1CC1)c1ccc(S(C)(=O)=O)cc1 (stereo not drawn) do in these assays?
AMA1 RON2 block: 25%; HCV inhibitor: 14%; Pf growth 96h: inconclusive; Pf growth 48h: -22%

Results for CCOC(=O)C1(Cc2ccccc2Cl)CCN(C(=O)CCn2ccnc2C)CC1 ?
AMA1 RON2 block: -1%; HCV inhibitor: 7%; Pf growth 96h: inconclusive; Shiga toxin inh: 68*; Pf growth 48h: -15%; CHX counter: 42*

Results for Cc1csc(SCC(=O)Nc2cc(C(C)(C)C)nn2-c2ccccc2)n1 ?
AMA1 RON2 block: -7%; HCV inhibitor: inconclusive; Pf growth 96h: inconclusive; Shiga toxin inh: -6; Pf growth 48h: 7.4µM*; CHX counter: -3

How did CC1=C(C(=O)N(C(C)C)C(C)C)CC(CC(=O)NC(c2ccccc2)c2ccccc2)C(=O)N1Cc1ccc(F)cc1 (stereo not drawn) do in these assays?
AMA1 RON2 block: -6%

How did CCOC(=O)c1cn(CC)c2cc(N3CCOCC3)c(F)cc2c1=O do in these assays?
AMA1 RON2 block: 13%; HCV inhibitor: -22%; Pf growth 96h: 14%; Shiga toxin inh: 10; Pf growth 48h: 1.9µM*; CHX counter: -2

What do the screens show for `CC1CCCN(C(=O)COC(=O)C2=COCCO2)C1` (stereo not drawn)?
AMA1 RON2 block: -4%; HCV inhibitor: 6%

How did CCN1C(=O)[C@@H]2[C@@H](c3ccc(-c4ccc(F)cc4)c(OC)c3)N3CCC[C@@]3(C(=O)OC)[C@@H]2C1=O do in these assays?
AMA1 RON2 block: -27%; HCV inhibitor: -28%

What do the screens show for `COc1ccc(-n2c(O)c(/C=N/Nc3nc(C)cc(C)n3)c3ccccc3c2=O)cc1OC`?
AMA1 RON2 block: 124%; HCV inhibitor: 2.8µM*; Pf growth 96h: inconclusive; Shiga toxin inh: -5; Pf growth 48h: inconclusive; CHX counter: 1

How did COC(=O)c1sc(NC(=O)C2c3ccccc3Oc3ccccc32)c(C(=O)OC)c1C do in these assays?
AMA1 RON2 block: -6%; HCV inhibitor: inconclusive; Pf growth 96h: 10µM*; Shiga toxin inh: 10; Pf growth 48h: 1.7µM*; CHX counter: 7

How did CCCCn1c(N)c(N(CC)C(=O)c2ccc(C#N)cc2)c(=O)[nH]c1=O do in these assays?
AMA1 RON2 block: 32%; HCV inhibitor: 6%; Pf growth 96h: -1%; Shiga toxin inh: 1; Pf growth 48h: 15%; CHX counter: -6

Results for CC1CN(C(=O)c2cc(F)c(F)cc2Cl)CC(C)O1 (stereo not drawn) ?
AMA1 RON2 block: -9%; HCV inhibitor: 17%

Results for CC1=CN(S(=O)(=O)c2ccc(C)cc2)C[C@@H]2c3ccccc3N(S(=O)(=O)c3ccc(C)cc3)[C@H]12 ?
AMA1 RON2 block: -2%; HCV inhibitor: inconclusive

Results for Cc1ccc(S(=O)(=O)c2nc(Cc3ccccc3)oc2N2CCOCC2)cc1 ?
AMA1 RON2 block: 8%; HCV inhibitor: 11%; Pf growth 96h: 79%; Pf growth 48h: 1%

How did FC(F)(F)c1ccc(NCCc2ccccc2)nc1 do in these assays?
AMA1 RON2 block: 6%; HCV inhibitor: 9%; Pf growth 96h: -25%; Shiga toxin inh: 19; Pf growth 48h: 26%; CHX counter: 14*

How did Cc1cc(C)nc(-n2nc(C)cc2NC(=O)CN2CCC(C)CC2)n1 do in these assays?
AMA1 RON2 block: 5%; HCV inhibitor: 3%; Pf growth 96h: 2.3µM*; Shiga toxin inh: 12; Pf growth 48h: inconclusive; CHX counter: -3
